40 molecules from PubChem BioAssay can be followed below.

Calls of active or inactive are those of the source.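 The calls were made as follows, unless noted: active = visual image review flags a hit and inhibition of aggregation exceeds 20%; inconclusive = visual hit but inhibition at or below 20%; inactive = no hit on visual image review.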 Where a SMILES comes first, the peptide text is derived from it. The star is where a group is joined. Boc = CC(C)(C)OC(=O)*

The first assay is described as follows: inhibitors of TNFa-induced NFkB p65 translocation, primary screen, imaging, HUVEC, MLSMR starter and 10KST1 sets (AID 438;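 active = inhibition above 20% together with a positive visual image hit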;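 also: compound added about 3h40 before a 20 min TNFalpha stimulation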;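 as to inhibition: signal is the nuclear over cytoplasmic p65 intensity ratio per well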). As to conditions: HUVEC TNFa-induced p65 nuclear translocation; cell count: measured here: nuclei count (cytotoxicity indicator), at 2.08 µM; inhibition: at 2 µM, stronger effect = higher value, 0% TNFa-plus-vehicle, 100% no-TNFa wells.
Consider `CCN(CC(=O)NC(=O)NCc1ccco1)Cc1nc2ccccc2c(=O)[nH]1`, for which the cell count worked out at 407 and the inhibition (as a rule, the relative decrease from the control value, in per cent) is -20.9% (inactive).
`CC(=O)c1nnn(-c2nc(N3CCCC3)nc(N(c3ccccc3)c3ccccc3)n2)c1C`: the cell count was found to be 558 and the inhibition was 8.9% (inactive).
In the case of `CC(NC(=O)c1ccccc1NC(=O)c1ccco1)C(=O)O` (stereo not given), the inhibition was 0.9% (inactive) and the cell count stood at 438.
For `CCN(CC)S(=O)(=O)c1ccc2oc(C(=O)O)c(C)c2c1`, the cell count was 335 and the inhibition is 12.8% (inactive).
Turning to `CCOc1ccc(N(CC(=O)NCC2CCCO2)S(=O)(=O)c2ccc(OC)c(OC)c2)cc1` (stereo not given), the cell count came out at 326 and the inhibition is 3.5% (inactive).
The matching figures for `O=C(CSc1nnc(-c2cccs2)o1)N1CCOCC1`: 280 and -13.9% (inactive).
With `CCc1c(C)nc(N2CCN(Cc3ccccc3)CC2)[nH]c1=O`, the cell count came out at 623 and the inhibition was -17.8% (inactive).
On to `CCOc1ncccc1C(=O)OCC(=O)Nc1ncc(C(F)(F)F)cc1Cl`, for which the cell count stood at 474 and the inhibition is -12.1% (inactive).
Regarding `O=C(NCc1n[nH]c(=S)n1-c1ccc(F)cc1)c1ccco1`, the cell count stood at 711 and the inhibition was -16.8% (inactive).
For `CCOc1ccccc1N1CCN(c2nc(N)c(C#N)c(CC#N)c2C#N)CC1`, the inhibition is -1.7% (inactive) and the cell count worked out at 687.
Regarding `CCOc1ccc2cc(C#N)c(SCC(=O)N3CCCC3)nc2c1`, the cell count came to 451 and the inhibition was -6.5% (inactive).
The matching figures for `COC(=O)c1ccc(CSc2nc3ccccc3c(=O)n2Cc2ccco2)o1`: 414 and 2.6% (inactive).
The matching figures for `CCn1c(C(=O)N2CCCC(C(=O)O)C2)cc2sccc21` (stereo not given): 335 and 26.3% (active).
In the case of `CCOC(=O)C(CC)(CCC(=O)O)c1csc(N)n1` (stereo not given), the cell count was 518 and the inhibition is 9.6% (inactive).
Turning to `Cc1c(C(=O)O)oc2ccc(S(=O)(=O)NCc3ccccc3)cc12`, the cell count came to 675 and the inhibition is -4.8% (inactive).
Turning to `COc1cc(-c2noc(-c3cccc(Cl)c3)n2)cc(OC)c1OC`, the inhibition is -0.6% (inactive) and the cell count turned out to be 778.
The matching figures for `COc1ccc2c(c1)c1c(n2C(C)=O)C(OC(C)=O)=NCC1`: -1.4% (inactive) and 904.
For `Nc1c(C2=NCCO2)nnn1Cc1ccccc1`, in that order: 4.2% (inactive) and 612.
The matching figures for `COc1ccccc1-c1noc(-c2cccnc2)n1`: 0% (inactive) and 405.
For the molecule `CCn1ncc(C2=NOC(C(=O)NCc3ccc(Cl)cc3)C2)c1C` (stereo not given), the cell count worked out at 576 and the inhibition is 13.4% (inactive).
Consider `COC(=O)c1cc(Br)c(=O)n(CCN2CCOCC2)c1`, for which the cell count is 563 and the inhibition is 5.4% (inactive).
In the case of `COc1ccc(OC)c(S(=O)(=O)Nc2ccc(C(N)=O)cc2)c1`, the cell count is 684 and the inhibition was -2.6% (inactive).
For `O=C(Cn1nc(-c2ccc(Cl)cc2)ccc1=O)NCCCN1CCN(Cc2ccccc2)CC1`, in that order: 518 and 10.6% (inactive).
With `CCC1Oc2ccccc2N(CC(=O)Nc2ccc(OC)cc2OC)C1=O` (stereo not given), the inhibition is 44.3% (active) and the cell count is 726.
For `COCCCNC(=O)CCc1nc(-c2ccccc2Cl)no1`, in that order: 8.6% (inactive) and 476.
Regarding `CC(C)(C)OC(=O)N1CCCC1C(=O)N1CCCC1C(=O)N1CCCC1C(=O)O` (stereo not drawn) (Boc-Pro-Pro-Pro-OH; configuration not given here), the cell count is 302 and the inhibition is -6.9% (inactive).
Regarding `CCOC(=O)N1CCN(S(=O)(=O)c2cc(Cl)c(OC)cc2Cl)CC1`, the inhibition is -9.8% (inactive) and the cell count turned out to be 364.
The matching figures for `c1ccc(Cn2nnnc2C(c2ccccn2)N2CCOCC2)cc1` (stereo not given): 2.1% (inactive) and 485.
With `Cc1nn(-c2ccc(F)cc2)c2nc(N)c(C#N)c(-c3cccs3)c12`, the cell count was 483 and the inhibition was 5.7% (inactive).
The matching figures for `O=C(c1ccc(NS(=O)(=O)c2cccs2)cc1)N1CCCCC1`: 287 and 5% (inactive).
For `O=c1c2nnn(Cc3ccccc3)c2ncn1-c1ccccc1`, in that order: 522 and -8.6% (inactive).
The matching figures for `COc1cccc(CNC(=O)CCn2c(=O)oc3ccccc32)c1`: 277 and -11.3% (inactive).
Regarding `COc1ccc(-c2nn(-c3ccccc3)cc2/C=N/n2cnnc2)cc1OC`, the inhibition is 0.7% (inactive) and the cell count turned out to be 737.
Regarding `CN(CCC#N)C(=O)COC(=O)c1ccc(Cl)c(S(N)(=O)=O)c1`, the cell count was found to be 426 and the inhibition is -2.2% (inactive).
For `CC(C)C(=O)Nc1nnc(CCc2nnc(NC(=O)C(C)C)s2)s1`, in that order: 793 and -10.1% (inactive).
For the molecule `CCN(CCCNC(=O)c1cn(CC)c2ccc(S(=O)(=O)N(C)C)cc2c1=O)c1cccc(C)c1`, the inhibition was -12.9% (inactive) and the cell count was found to be 587.
For `Cc1ccc(S(=O)(=O)n2nc(OC(=O)c3ccco3)cc2N)cc1`, in that order: -8.3% (inactive) and 512.
The matching figures for `COc1ccc2c(C(=O)CN(C)C3CCCCC3)c[nH]c2c1`: -0.9% (inactive) and 533.
For the molecule `CCOC(=O)CN(C)Cc1c[nH]c2ccccc12`, the cell count amounted to 442 and the inhibition is -2.2% (inactive).
As for `CCOC(=O)N1CCN(C(=O)CN(C)S(=O)(=O)c2ccc(OC)c(OC)c2)CC1`, the cell count turned out to be 464 and the inhibition is 5.8% (inactive).

A further assay can be described thus: inhibitors of mutant huntingtin aggregation, primary screen, imaging, exon1htt(103Q)mCFP cells, high-content imaging (AID 483).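 Also: compound exposure lasted 3 days before fixation.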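 As to nuclei count: percent of the per-plate median nuclei count of sample wells.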 As to conditions: exon1htt(103Q)mCFP cell line, aggregate imaging, at 2 µM; inhibition of aggregation: stronger effect = higher value; nuclei count: measured here: cell count, toxicity.
Take `CCN(CC(=O)NC(=O)NCc1ccco1)Cc1nc2ccccc2c(=O)[nH]1`: the nuclei count was determined as 97.9% and the inhibition of aggregation was -36.6% (inactive).
As to `CC(=O)c1nnn(-c2nc(N3CCCC3)nc(N(c3ccccc3)c3ccccc3)n2)c1C`, the inhibition of aggregation is 2.6% (inactive) and the nuclei count was 109%.
The matching figures for `CC(NC(=O)c1ccccc1NC(=O)c1ccco1)C(=O)O` (stereo not given): -9.6% (inactive) and 100%.
Regarding `CCN(CC)S(=O)(=O)c1ccc2oc(C(=O)O)c(C)c2c1`, the nuclei count was 85.6% and the inhibition of aggregation was 39.6% (inactive).
For `CCOc1ccc(N(CC(=O)NCC2CCCO2)S(=O)(=O)c2ccc(OC)c(OC)c2)cc1` (stereo not given), in that order: 107% and -10.6% (inactive).
Take `O=C(CSc1nnc(-c2cccs2)o1)N1CCOCC1`: the inhibition of aggregation is -11.6% (inactive) and the nuclei count amounted to 88.7%.
For `CCc1c(C)nc(N2CCN(Cc3ccccc3)CC2)[nH]c1=O`, in that order: 17.3% (inactive) and 120%.
For `CCOc1ncccc1C(=O)OCC(=O)Nc1ncc(C(F)(F)F)cc1Cl`, the nuclei count was found to be 80.7% and the inhibition of aggregation was -26.1% (inactive).
The matching figures for `O=C(NCc1n[nH]c(=S)n1-c1ccc(F)cc1)c1ccco1`: 102% and -0.3% (inactive).
The matching figures for `CCOc1ccccc1N1CCN(c2nc(N)c(C#N)c(CC#N)c2C#N)CC1`: 88.7% and -18.6% (inactive).
For `CCOc1ccc2cc(C#N)c(SCC(=O)N3CCCC3)nc2c1`, in that order: 99.8% and 3.1% (inactive).
In the case of `COC(=O)c1ccc(CSc2nc3ccccc3c(=O)n2Cc2ccco2)o1`, the nuclei count was determined as 111% and the inhibition of aggregation was -12.9% (inactive).
With `CCn1c(C(=O)N2CCCC(C(=O)O)C2)cc2sccc21` (stereo not given), the inhibition of aggregation was -57.1% (inactive) and the nuclei count stood at 115%.
For `CCOC(=O)C(CC)(CCC(=O)O)c1csc(N)n1` (stereo not given), in that order: -2.8% (inactive) and 91.6%.
For `Cc1c(C(=O)O)oc2ccc(S(=O)(=O)NCc3ccccc3)cc12`, in that order: 21.7% (inactive) and 108%.
`COc1cc(-c2noc(-c3cccc(Cl)c3)n2)cc(OC)c1OC`: the nuclei count worked out at 103% and the inhibition of aggregation is -21% (inactive).
The matching figures for `COc1ccc2c(c1)c1c(n2C(C)=O)C(OC(C)=O)=NCC1`: 101% and -12.8% (inactive).
As to `Nc1c(C2=NCCO2)nnn1Cc1ccccc1`, the inhibition of aggregation is 19.4% (inactive) and the nuclei count came out at 79.3%.
In the case of `COc1ccccc1-c1noc(-c2cccnc2)n1`, the inhibition of aggregation was -5.9% (inactive) and the nuclei count was 106%.
With `CCn1ncc(C2=NOC(C(=O)NCc3ccc(Cl)cc3)C2)c1C` (stereo not given), the inhibition of aggregation was -30.2% (inactive) and the nuclei count worked out at 36.3%.
For `COC(=O)c1cc(Br)c(=O)n(CCN2CCOCC2)c1`, in that order: 1.7% (inactive) and 96.1%.
`COc1ccc(OC)c(S(=O)(=O)Nc2ccc(C(N)=O)cc2)c1`: the nuclei count came to 107% and the inhibition of aggregation is -13.7% (inactive).
The matching figures for `O=C(Cn1nc(-c2ccc(Cl)cc2)ccc1=O)NCCCN1CCN(Cc2ccccc2)CC1`: 97.4% and -12.5% (inactive).
The matching figures for `CCC1Oc2ccccc2N(CC(=O)Nc2ccc(OC)cc2OC)C1=O` (stereo not given): 117% and -17.4% (inactive).
For the molecule `COCCCNC(=O)CCc1nc(-c2ccccc2Cl)no1`, the nuclei count worked out at 95.7% and the inhibition of aggregation was -10.1% (inactive).
As to `CC(C)(C)OC(=O)N1CCCC1C(=O)N1CCCC1C(=O)N1CCCC1C(=O)O` (stereo not drawn) (Boc-Pro-Pro-Pro-OH; configuration not given here), the nuclei count worked out at 49.1% and the inhibition of aggregation was 4.5% (inactive).
Turning to `CCOC(=O)N1CCN(S(=O)(=O)c2cc(Cl)c(OC)cc2Cl)CC1`, the nuclei count is 100% and the inhibition of aggregation is -8.2% (inactive).
The matching figures for `c1ccc(Cn2nnnc2C(c2ccccn2)N2CCOCC2)cc1` (stereo not given): 81.4% and -13% (inactive).
For `Cc1nn(-c2ccc(F)cc2)c2nc(N)c(C#N)c(-c3cccs3)c12`, in that order: 81.1% and 3% (inactive).
As to `O=C(c1ccc(NS(=O)(=O)c2cccs2)cc1)N1CCCCC1`, the nuclei count was determined as 74.9% and the inhibition of aggregation was -0.8% (inactive).
For `O=c1c2nnn(Cc3ccccc3)c2ncn1-c1ccccc1`, in that order: 86.9% and 16.2% (inactive).
Consider `COc1cccc(CNC(=O)CCn2c(=O)oc3ccccc32)c1`, for which the nuclei count was determined as 8.9% and the inhibition of aggregation is 21.1% (inactive).
For `COc1ccc(-c2nn(-c3ccccc3)cc2/C=N/n2cnnc2)cc1OC`, the nuclei count came out at 100% and the inhibition of aggregation was -17.1% (inactive).
For `CN(CCC#N)C(=O)COC(=O)c1ccc(Cl)c(S(N)(=O)=O)c1`, in that order: 58.5% and 17.6% (inactive).
For `CC(C)C(=O)Nc1nnc(CCc2nnc(NC(=O)C(C)C)s2)s1`, in that order: 89.2% and 9.8% (inactive).
The matching figures for `CCN(CCCNC(=O)c1cn(CC)c2ccc(S(=O)(=O)N(C)C)cc2c1=O)c1cccc(C)c1`: 106% and 23.2% (inactive).
For the molecule `Cc1ccc(S(=O)(=O)n2nc(OC(=O)c3ccco3)cc2N)cc1`, the inhibition of aggregation is -12% (inactive) and the nuclei count came to 115%.
The matching figures for `COc1ccc2c(C(=O)CN(C)C3CCCCC3)c[nH]c2c1`: -4.4% (inactive) and 82.5%.
For `CCOC(=O)CN(C)Cc1c[nH]c2ccccc12`, in that order: -15.3% (inactive) and 93.9%.
For `CCOC(=O)N1CCN(C(=O)CN(C)S(=O)(=O)c2ccc(OC)c(OC)c2)CC1`, in that order: -12.7% (inactive) and 118%.
